Compounds without any hit were thinned out: in the full panel of roughly 83,000, 20% have a hit.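 How to read the values: 0–100, growth inhibition (40 = 60% inhibited); 0, no net growth; -100 to 0, cell death (-40 = 40% of starting cells died; -100 = all dead).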 Values without a mark were called inactive. Activity calls are given as the source filed them. Rule for the calls: active = growth percent below 10; inactive = the rest.
How the values were obtained:
Experiment in all cases: NCI-60 one-dose screen, 48 h (100 = growth as untreated, 0 = no growth, -100 = all killed)
Conditions in all cases: 10 µM
HCT-15 colon = tested on: HCT-15 colon
HT29 colon = tested on: HT29 colon
SNB-75 CNS = tested on: SNB-75 CNS
U251 CNS = tested on: U251 CNS
PC-3 prostate = tested on: PC-3 prostate
SK-MEL-5 melanoma = tested on: SK-MEL-5 melanoma
UACC-62 melanoma = tested on: UACC-62 melanoma
LOX IMVI melanoma = tested on: LOX IMVI melanoma
SK-MEL-28 melanoma = tested on: SK-MEL-28 melanoma
SNB-19 CNS = tested on: SNB-19 CNS

Row | SMILES | growth (HCT-15 colon) [%] | growth (HT29 colon) | growth (SNB-75 CNS) | growth (U251 CNS) | growth (PC-3 prostate) | growth (SK-MEL-5 melanoma) | growth (UACC-62 melanoma) | growth (LOX IMVI melanoma) | growth (SK-MEL-28 melanoma) | growth (SNB-19 CNS)
1 | Cc1nc2sccn2c1-c1csc(Nc2cccc(Cl)c2C)n1 | 46.4 | 31% | 77.5% | 60.8% | 53.1% | 16.5% | 53.3% | 61.4% | 59.7% | –
2 | CC(=O)c1ccc(NCn2nc(-c3ccc(Cl)cc3)oc2=S)cc1 | 99.3 | 98.3% | 107% | 96.1% | 89.9% | 104% | 93.3% | 90.3% | 95.5% | –
3 | COc1cc(-c2cc(/C=C/C(C)=O)[nH]n2)cc(OC)c1OC | 65.7 | 66.6% | 84.7% | 56.6% | 71.3% | 79% | – | 62% | 97.4% | –
4 | O=C(O)c1ccc(CNc2ccc(C(=O)CCl)cc2)cc1 | 94.9 | 96.4% | 93.1% | 93.8% | 91.9% | 97.9% | 95.3% | 77.9% | 95.2% | –
5 | O=C(Nc1cccc(Cl)c1)Nc1cc2ncncc2cc1OCc1cccc(F)c1 | – | 0.74% (active) | 21.1% | 6.99% (active) | 9.57% (active) | -88.5% (active) | -18.4% (active) | 21.4% | – | 22.9%
6 | CCOC(=O)CSC(=S)SCC(=O)OCC | 94.6 | 99.8% | 83.1% | 104% | 103% | 106% | 101% | 98.6% | 97.7% | –
7 | N#Cc1ncc(-c2cc(F)ccc2F)c(NC2CCCCCC2)n1 | 82.8 | 94.7% | 67.3% | 9.98% (active) | 60.7% | 84.9% | 60.9% | 80.6% | 80.8% | –
8 | Cc1nn2c(/C=C3/C(=O)Nc4ccc(Cl)cc43)c(-c3ccccc3)nc2s1 | 57.1 | 35.1% | -35.4% (active) | 34.8% | 32.3% | 26.3% | 39.3% | 45.3% | – | –
9 | N#Cc1cnc2ccc(NCc3cnc[nH]3)cc2c1Nc1ccc(F)c(Cl)c1 | 88.4 | 82% | 86.4% | 58.8% | 70.1% | 87.5% | 83% | – | 98% | –
10 | COc1cc(CSc2nc3ccc(C)cc3c(=O)n2Cc2ccccc2)cc(OC)c1OC | 29.2 | 10.5% | -4.08% (active) | 33.1% | 45.9% | 17.8% | 21.4% | 39.8% | 52% | –
11 | Cc1nc2ccc(-n3c(-c4ccc(Cl)cc4)nc4ccccc4c3=O)cc2n1Cc1ccccc1 | 77 | 95.6% | 95.9% | 89.1% | 58.6% | 66.7% | 78.4% | 91.9% | 107% | –
12 | COc1cc(-c2nc3ccc(C)cc3[nH]2)ccc1OCC(=O)N=Nc1c(O)[nH]c2ccccc12 | – | -77.1% (active) | -34.8% (active) | -96.3% (active) | -63.8% (active) | 29.1% | -83.1% (active) | -97.7% (active) | -77.5% (active) | -75.2% (active)
13 | C#C[C@]1(O)CC[C@H]2[C@@H]3CC[C@H]4CC(F)(F)CC[C@]4(C)[C@H]3CC[C@@]21C | – | 64.1% | 70.5% | 73.3% | 70.7% | 94.3% | 78.8% | 89.1% | 74.4% | 80.3%
14 | Cc1ccc(NC(=O)/C=N/O)cc1C | – | 102% | 84.4% | 89.8% | 86.5% | 97.6% | 95.4% | 101% | 104% | 102%
15 | O=C(O)CNS(=O)(=O)c1ccc(OCCOc2ccc(S(=O)(=O)NCC(=O)O)cc2)cc1 | – | 98% | 97.2% | 99.9% | 96.5% | 97.4% | 102% | 96.8% | – | –
16 | COCc1cc2c(cc1Br)OCO2 | – | 106% | 87.1% | 99.1% | 86.8% | 107% | 100% | 95.6% | 99.1% | –
17 | Cc1nnc2c3nnc(-c4ccc(Cl)cc4)n3c3ccccc3n12 | – | 103% | 89.1% | 100% | 91.8% | 99.7% | 97.7% | 97.2% | 104% | 106%
18 | COc1cccc(C2(C)Nc3ccccc3-c3nc4ccccc4n32)c1 (stereo not given) | – | 113% | 103% | 101% | 109% | 101% | 102% | 101% | 107% | 105%
19 | CCCC(C)c1ccc(OCCCCCCN2CCNCC2)cc1 (stereo not given) | – | 5.51% (active) | 35.9% | -2.39% (active) | 49.4% | 53.5% | -46.4% (active) | – | 13.2% | 56%
20 | CN(C)c1ccc2c(c1)OC(N)=C(C#N)C2c1ccc2c(c1)CCO2 (stereo not given) | – | 9% (active) | 40.8% | 21.7% | 24.1% | 10.3% | 34.8% | 29% | 57.6% | 31.4%
21 | CCNC(=S)NN | – | 56.2% | 77% | 87.2% | 60.7% | 102% | 99.2% | 96.8% | 107% | 97.2%
22 | COc1cc([C@@H]2c3cc4c(cc3[C@H](SC(=N)N)[C@H]3COC(=O)[C@H]23)OCO4)cc(OC)c1OC | – | 8.38% (active) | 30.1% | 23.2% | 19.5% | -29.6% (active) | 62.2% | 16.5% | 63.7% | 37.4%
23 | COc1cc(OC)cc(-c2ccc(-c3ccc(C(=N)N)cn3)o2)c1 | – | -38.5% (active) | -35.7% (active) | -80.9% (active) | 31.4% | -95.7% (active) | -89.7% (active) | -89.5% (active) | -95.4% (active) | 33.3%
24 | COc1cccc(C(=O)NNc2nc(N3CCOCC3)nc(N3CCN(C(c4ccccc4)c4ccccc4)CC3)n2)c1 | – | 95% | 71.5% | 85.2% | 55.1% | 53.3% | – | – | 93.4% | 86.3%
25 | O=[N+]([O-])c1ccc(Br)o1 | – | 95.8% | 97.5% | 103% | 98.8% | 96.9% | 103% | 93.9% | 104% | 107%
